{"source": "PubChem BioAssay (EPA / NIEHS)", "note": "Several values for one entry are separate records, joined by “and”; a condition that tells them apart may be missing. Identical values can stand only once. A structure can be active in one record and inactive in another. Activity calls are given as the source filed them. How the source made its calls: active means hit-call score of the fitted dose curve at least 0.9, where 1 is the maximum; inactive means score below 0.9.", "data": [{"read-out": "Actin alpha 1 (ACTA1), ACTA1 (gene 58)", "experiment": "BSK_MyoF_ACTA1: BioMAP Diversity Plus: MyoF Assay for Actin alpha 1 (ACTA1) Biomarker Activity (AID 2284244)", "details": "primary human lung fibroblasts", "method": "BSK_MyoF is a cell-based, multiplexed-readout assay that uses lung fibroblasts, […], with measurements taken at 24 hours after chemical dosing in a microplate: 96-well plate.BSK_MyoF_ACTA1 is an assay component measured in the BSK_MyoF assay. It measures a-SMA antibody related to regulation of gene expression using ELISA technology.Data from the assay component BSK_MyoF_ACTA1 was analyzed at the endpoint, BSK_MyoF_ACTA1, in the positive analysis fitting direction relative to DMSO as the negative control and baseline of activity. Using a type of binding reporter, gain or loss-of-signal activity can be used to understand protein changes. To generalize the intended target to other relatable targets, this assay endpoint is annotated to the 'cell adhesion molecules' intended target family, where the subfamily is 'actin'.\nThe levels of cell surface (or secreted, indicated by the prefix \"s\") biomarker endpoints were measured by ELISA. Overt cytotoxicity to cells in confluent adherent cultures (all systems other than the BT system) was assessed by measuring total protein levels using sulforhodamine B (SRB) staining in parallel cultures at the time of biomarker measurements, indicated as SRB endpoints. For proliferation assays for adherent cell types, individual cell types are cultured at sub-confluence and relative cell numbers quantified by SRB staining at time points optimized for each system (48 h: 3C and CASM3C systems; 72 h: BT and HDF3CGF systems; 96 h: SAg system). SRB was performed by staining cells with 0.1% SRB after fixation with 10% TCA and reading wells at 560 nm.Viability and proliferation of PBMC (T cells) was quantified by Alamar Blue reduction for the SAg and BT systems. For PBMC viability (referred to as PBMC Cytotoxicity within the assay endpoint names), cells were plated (75,000/well in a 96-well plate) and then chemical samples added for 1 h before addition of activators, SEB and TSST-1 (20 ng/mL final concentration each). Cells were incubated for 90 h. Then, Alamar Blue (20 uL/well) (Invitrogen, Cat DAL1100) was added for 6 h, and the plates were read with a fluorescence microplate reader at 546/580 nm (excitation/emission). For PBMC proliferation, cells were plated and activated as above but incubated for only 16 h prior to addition of Alamar Blue. Plates were read after 6 h.", "values": [{"smiles": "O=C=NCc1cccc(CN=C=O)c1", "outcome": "inactive"}, {"smiles": "Cc1ccc(S(=O)(=O)C(I)I)cc1", "AC50": "7.35 µM (active)"}, {"smiles": "O=C=Nc1cccc2c(N=C=O)cccc12", "outcome": "inactive"}, {"smiles": "Cc1cnccn1", "outcome": "inactive"}, {"smiles": "CCN(CC)c1ccc(C=O)cc1", "outcome": "inactive"}, {"smiles": "O=S(=O)(OCC(F)(F)F)C(F)(F)C(F)(F)C(F)(F)C(F)(F)F", "outcome": "inactive"}, {"smiles": "O=C(O)C(F)(F)C(F)(F)C(F)(F)OC(F)(F)F", "outcome": "inactive"}, {"smiles": "CCOC(=O)CC(=O)C(F)(F)C(F)(F)F", "outcome": "inactive"}, {"smiles": "O=C(O)C(F)(F)C(F)(F)C(F)(F)C(F)(F)C(F)(F)C(F)(F)C(F)F", "outcome": "inactive", "AC50": "0.232 µM (active)"}, {"smiles": "NC(=O)C(F)(F)C(F)(F)C(F)(F)C(F)F", "outcome": "inactive"}, {"smiles": "OCCCCC(F)(F)C(F)(F)C(F)(F)C(F)(F)F", "outcome": "inactive"}, {"smiles": "Cc1ccc(O)c(-n2nc3ccccc3n2)c1", "outcome": "inactive"}, {"smiles": "NC(=O)C(F)(F)C(F)(F)C(F)(F)C(F)(F)C(F)(F)C(F)(F)C(F)(F)F", "outcome": "inactive"}, {"smiles": "O=C(F)C1(F)C(F)(F)C(F)(F)C(F)(F)C(F)(F)C1(F)F", "outcome": "inactive"}, {"smiles": "Cc1cc(O)c(C(C)(C)C)cc1C(C)(C)C", "AC50": "3.74 µM (active)"}, {"smiles": "O=C(O)C(F)(F)C(F)(F)C(F)(F)OC(F)(C(F)(F)F)C(F)(F)F", "outcome": "inactive"}, {"smiles": "CNS(=O)(=O)C(F)(F)C(F)(F)C(F)(F)C(F)(F)C(F)(F)C(F)(F)C(F)(F)C(F)(F)F", "outcome": "inactive"}, {"smiles": "COC(F)(C(F)F)C(F)(F)F", "note": "(stereo not given)", "outcome": "inactive", "AC50": "0.556 µM (active)"}, {"smiles": "O=C1c2c(O)ccc(Nc3ccc(CCO)cc3)c2C(=O)c2c([N+](=O)[O-])ccc(O)c21", "AC50": "25.6 µM (active)"}, {"smiles": "C=C(C)C(=O)OCC(F)(F)C(F)(F)C(F)(F)C(F)F", "outcome": "inactive", "AC50": "14.4 µM (active)"}, {"smiles": "NCC(F)(F)C(F)(F)C(F)(F)C(F)(F)C(F)(F)C(F)(F)C(F)(F)C(F)(F)F", "outcome": "inactive"}, {"smiles": "NS(=O)(=O)C(F)(F)C(F)(F)C(F)(F)C(F)(F)C(F)(F)C(F)(F)F", "outcome": "inactive"}, {"smiles": "OCC(F)(F)C(F)(F)C(F)(F)C(F)(F)C(F)(F)C(F)(F)CO", "outcome": "inactive"}, {"smiles": "O=S(=O)(O)CCC(F)(F)C(F)(F)C(F)(F)C(F)(F)F", "outcome": "inactive"}, {"smiles": "O=C(O)CCC(F)(F)C(F)(F)C(F)(F)C(F)(F)C(F)(F)C(F)(F)C(F)(F)F", "outcome": "inactive"}, {"smiles": "CCN(CC)c1ccc(N=Nc2ccccc2)cc1", "AC50": "23.8 µM (active)"}, {"smiles": "O=S(=O)(Cl)C(F)(F)C(F)(F)C(F)(F)C(F)(F)C(F)(F)C(F)(F)C(F)(F)C(F)(F)F", "outcome": "inactive"}, {"smiles": "C=CC(=O)OCC(F)(F)C(F)(F)C(F)(F)C(F)(F)C(F)(F)C(F)(F)C(F)(F)C(F)F", "AC50": "30 µM (active) and 19.5 µM (active)"}, {"smiles": "Cc1cc(C)c(O)c(C(C)(C)C)c1", "AC50": "29.8 µM (active)"}, {"smiles": "O=C(O)C(F)(F)C(F)(F)C(F)(F)C(=O)O", "outcome": "inactive"}, {"smiles": "CC(C)(C)c1cc(CCC(=O)NCCCCCCNC(=O)CCc2cc(C(C)(C)C)c(O)c(C(C)(C)C)c2)cc(C(C)(C)C)c1O", "outcome": "inactive"}, {"smiles": "C=CC(=O)OCCC(F)(F)C(F)(F)C(F)(F)C(F)(F)F", "outcome": "inactive"}, {"smiles": "CN(C(=O)C(F)(F)C(F)(F)C(F)(F)F)[Si](C)(C)C", "outcome": "inactive"}, {"smiles": "CCOC(C=C(C)CCC=C(C)C)OCC", "AC50": "7.77 µM (active)"}, {"smiles": "CC1=CC2C3C=CC(C3)C2C1C", "note": "(stereo not given)", "outcome": "inactive"}, {"smiles": "CCN(CCO)S(=O)(=O)C(F)(F)C(F)(F)C(F)(F)C(F)(F)C(F)(F)C(F)(F)C(F)(F)C(F)(F)F", "AC50": "19.5 µM (active)", "outcome": "inactive"}]}]}
